The whole screen tested about 1,600 compounds, of which about 1,100 (69%) were called active. So high a share suggests a set chosen from earlier hits. The list is a sample of the results. Results with a measured potency or affinity are listed apart. Results filed as inconclusive are left out.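 Rule for the calls: active = signal drop with fitted half-maximal concentration no higher than twice the top valid tested concentration; inconclusive = flat curve with 30 to 70% signal loss, or poor fit; inactive = the rest, including signal rises and flat curves within 30%.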
Test: HepG2 cell cytotoxicity, dose response, cytotoxicity control for Shn3 inhibitor project, CellTiter-Glo, cherry-picked (AID 624134);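 note: 0% = median of neutral control wells and -100% = median of positive control wells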
Conditions: HepG2 viability, CellTiter-Glo ATP luminescence, 48 h; series mostly up to 35 µM; activity change, negative = cytotoxicity: at the top concentration

Row | Structure (SMILES) | activity change, negative = cytotoxicity
1 | O=C(NCCCn1ccnc1)C(=O)NCC1OCCCN1S(=O)(=O)c1ccccc1 (stereo not drawn) | 3.35% (inactive)
2 | CC(C)c1c(O)c2c(n(-c3ccccc3)c1=O)CCCC2 | 5.24% (inactive)
3 | Cc1ccc(NC(=O)c2cc3ccccc3oc2=O)cc1S(=O)(=O)N(C)C | -2.4% (inactive)
4 | O=C1CCc2cccc(O)c2N1 | 3.06% (inactive)
5 | Cc1ccc(Cn2ccc(NC(=O)c3nn(C)cc3[N+](=O)[O-])n2)cc1 | -12.5% (inactive)
6 | Cc1ccc(C(=O)Nc2cnc3ccccc3c2)cc1 | -4.82% (inactive)
7 | COC(=O)c1ccccc1NC(=S)N(Cc1ccc2c(c1)OCO2)Cc1cc2cc(OC)ccc2[nH]c1=O | -10.8% (inactive)
8 | CC(C)c1nnc(NC(=O)c2nc(S(=O)(=O)Cc3ccc(F)cc3)ncc2Cl)s1 | -7.09% (inactive)
9 | COCc1nn2c(N)c(C#N)cnc2c1-c1ccccc1 | 0.007% (inactive)
10 | C=CCOc1nc2c(c(=O)n(C)c(=O)n2C)n1Cc1ccc(Cl)cc1 | -6.18% (inactive)
11 | COc1ccc(CCNC(=O)CCC(=O)N2CCOc3ccc(Cl)cc32)cc1OC | -4.82% (inactive)
12 | CCOC(=O)N1CCN(CC(c2ccccc2)c2ccccc2)CC1 | -2.51% (inactive)
13 | COc1ccccc1NC(=O)Cn1cc(C(=O)C2CC2)c2ccccc21 | -17.6% (inactive)
14 | CCC(CC)CN1C(N(C)C)=NC[C@@H]1CC(C)C | -2.51% (inactive)
15 | CCOC(=O)C1CCCN(S(=O)(=O)c2ccc(S(=O)(=O)N3CCCC3)cc2)C1 (stereo not drawn) | -6.66% (inactive)
16 | CN(CC(=O)NCc1ccc2c(c1)OCO2)S(=O)(=O)c1ccc(Br)s1 | 11.1% (inactive)
17 | Cc1cccc(CCN2C(N(C)C)=NC[C@@H]2CC(C)C)c1 | -11.9% (inactive)
18 | O=C1C=C(N2CCOCC2)c2ccccc2C1=O | -0.716% (inactive)
19 | COc1cc(OC)c(OC)cc1/C=C1\CC(C)C/C(=C\c2cc(OC)c(OC)cc2OC)C1=O (stereo not drawn) | 9.81% (inactive)
20 | Cc1ccc(C)c(S(=O)(=O)Nc2ccc(-n3cnnn3)cc2)c1 | -0.783% (inactive)
21 | CC1(Cc2ccc(OC(F)(F)F)cc2)C(=O)Nc2c(Cl)ccc(Cl)c21 (stereo not drawn) | -0.472% (inactive)
22 | Cc1nn(Cc2c(Cl)cccc2Cl)c(C)c1NC(=O)c1cn(-c2ccccc2)nc1-c1ccccc1 | -1.4% (inactive)
23 | Cc1nn(Cc2noc(C(=O)NC3CCC(C)CC3)n2)c(C)c1Br (stereo not drawn) | -0.596% (inactive)
24 | CCOC(=O)CC1CCCCN1C(=O)c1cc(COc2cccc3cnccc23)on1 (stereo not drawn) | -18.8% (inactive)

Row | Structure (SMILES) | activity change, negative = cytotoxicity
25 | OC(c1ccccc1)C(O)C(c1ccccc1)N1CCCCC1 (stereo not drawn) | -8.45% (inactive)
26 | CCCOc1ccc2oc(=O)c3c(c2c1)CCCN3C(=O)CN1CCN(c2ncccn2)CC1 | -4.39% (inactive)
27 | OCCCNc1cc(-c2ccnc(Nc3cccc(Cl)c3)n2)ccn1 | -19% (inactive)
28 | OCCCNc1nccc(-c2cc(Nc3cccc(Cl)c3)ncn2)n1 | -12% (inactive)
29 | COc1ccc(OC)c(C(c2nnnn2Cc2ccccc2)N2CCN(C3CCCCC3)CC2)c1 (stereo not drawn) | -9.05% (inactive)
30 | O=S(=O)(c1ccc(Cl)cc1)n1ccc2cccnc21 | 0.483% (inactive)
31 | Cc1sc2ncnc(N3CCN(S(=O)(=O)c4ccccc4)CC3)c2c1C | -22.3% (inactive)
32 | O=C(CN1C(=O)C2CCCCC2C1=O)NC1CCCc2ccccc21 (stereo not drawn) | -0.197% (inactive)
33 | CCc1ccc(-n2c(O)c(C=NCCN(CC)CC)c(=O)[nH]c2=O)cc1 | -6.43% (inactive)
34 | CC(C)c1nnc(NC(=O)c2nc(S(=O)(=O)Cc3ccccc3)ncc2Cl)s1 | -6.87% (inactive)
35 | O=C1CC(c2ccccc2)CC(O)=C1C=Nc1cccc(Cl)c1 (stereo not drawn) | -7.86% (inactive)
36 | CC(=O)N1CCN(C(=O)CCc2cc(C(C)(C)C)c(O)c(C(C)(C)C)c2)CC1 | -8.85% (inactive)
37 | COC(=O)[C@@]12CCCCN1[C@H](c1ccc(SC3CCCCC3)c(OC)c1)[C@@H]1C(=O)N(C)C(=O)[C@@H]12 | -9.78% (inactive)
38 | CSc1nnc(NC(=O)c2nc(S(=O)(=O)Cc3cccc(C)c3)ncc2Cl)s1 | -2.96% (inactive)
39 | CCSc1nnc(NC(=O)c2nc(S(=O)(=O)Cc3ccc(F)cc3)ncc2Cl)s1 | -8.21% (inactive)
40 | Cc1ccc(CS(=O)(=O)c2ncc(Cl)c(C(=O)Nc3nnc(C(C)C)s3)n2)cc1 | -10.4% (inactive)
41 | CC(C)(C)[C@@H]1COC(=O)[C@@H](NC(=O)OCC2c3ccccc3-c3ccccc32)C/C=C\C[C@@H](CC(=O)NCCO)C(=O)N1 | -18.4% (inactive)
42 | C[C@H]1COC(=O)[C@H](NC(=O)OCC2c3ccccc3-c3ccccc32)C/C=C\C[C@H](CC(=O)N(CCO)Cc2ccccc2)C(=O)N1 | -2.09% (inactive)
43 | O=C(CN1C(=O)c2ccccc2S1(=O)=O)c1ccc2c(c1)OCCCO2 | 4.26% (inactive)
44 | COC(=O)[C@@]12CCCN1[C@H](c1ccc(-c3ccc(OC)cc3)cc1)[C@@H]1C(=O)N(C)C(=O)[C@@H]12 | -1.78% (inactive)
45 | O=C1/C(=C/c2ccccn2)SC(=S)N1Nc1ncc(C(F)(F)F)cc1Cl | -1.16% (inactive)
46 | COc1cc(NC(=O)COc2cccc3c2OC(C)(C)C3)cc(OC)c1OC | -10.7% (inactive)
47 | CCOC(=O)c1c(C)[nH]c(C(=O)COC(=O)[C@H](C)N2C(=O)C3CCCCC3C2=O)c1C (stereo partly drawn) | -1.04% (inactive)
48 | CCOc1ccc(NS(=O)(=O)c2cc(C(=O)NCCN3CCOCC3)ccc2C)cc1 | -2.87% (inactive)
